The values that follow come from PMC4336329 (PLoS ONE, 2015).

In all, about 310,000 compounds went through this assay and about 14,000 (4.5%) showed an effect of 50% or more. The effect is printed as a negative number. Many of the other results were omitted from the sample, so strong results are more common in it than they were.
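Note: peak tail current of the secondary pulse compared with the same well before compound.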

The target in the test is human ether-à-go-go-related gene (hERG) potassium channel (human, UniProt Q12809). The experiment in a line: primary screen, population patch clamp on CHO cells stably expressing hERG; higher = less effect of the substance.
human ether-à-go-go-related gene (hERG) potassium channel, sequence (Q12809 whole entry, looked up): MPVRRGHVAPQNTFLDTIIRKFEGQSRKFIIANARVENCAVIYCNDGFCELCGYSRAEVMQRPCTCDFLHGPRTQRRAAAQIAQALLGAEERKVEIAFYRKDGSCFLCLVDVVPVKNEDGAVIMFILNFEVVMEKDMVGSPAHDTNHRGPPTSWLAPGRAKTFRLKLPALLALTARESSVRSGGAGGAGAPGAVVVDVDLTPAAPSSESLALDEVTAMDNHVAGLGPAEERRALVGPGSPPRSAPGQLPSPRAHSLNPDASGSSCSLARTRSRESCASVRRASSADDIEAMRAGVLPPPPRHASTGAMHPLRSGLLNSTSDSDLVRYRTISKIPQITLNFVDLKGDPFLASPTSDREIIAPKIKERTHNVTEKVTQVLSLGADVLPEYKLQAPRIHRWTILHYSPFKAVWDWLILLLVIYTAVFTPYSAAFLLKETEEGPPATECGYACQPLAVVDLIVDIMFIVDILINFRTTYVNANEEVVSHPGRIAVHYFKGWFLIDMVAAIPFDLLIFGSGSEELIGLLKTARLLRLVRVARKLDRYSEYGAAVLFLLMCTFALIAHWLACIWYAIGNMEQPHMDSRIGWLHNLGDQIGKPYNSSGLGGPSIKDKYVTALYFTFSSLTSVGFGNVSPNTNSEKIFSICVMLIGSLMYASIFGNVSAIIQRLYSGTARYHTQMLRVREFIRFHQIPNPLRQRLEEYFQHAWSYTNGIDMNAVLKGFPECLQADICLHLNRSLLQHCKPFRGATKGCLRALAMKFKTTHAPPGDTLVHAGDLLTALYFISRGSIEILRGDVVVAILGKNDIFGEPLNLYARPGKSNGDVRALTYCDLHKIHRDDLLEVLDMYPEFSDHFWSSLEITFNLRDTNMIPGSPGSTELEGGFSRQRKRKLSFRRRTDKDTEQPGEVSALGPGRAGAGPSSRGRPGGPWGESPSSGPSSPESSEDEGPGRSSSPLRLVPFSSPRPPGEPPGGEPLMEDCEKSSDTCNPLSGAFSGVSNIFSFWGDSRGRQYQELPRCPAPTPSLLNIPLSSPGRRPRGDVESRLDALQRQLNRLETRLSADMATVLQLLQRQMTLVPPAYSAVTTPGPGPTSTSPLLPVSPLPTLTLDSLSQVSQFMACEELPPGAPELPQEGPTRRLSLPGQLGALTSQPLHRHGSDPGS
With `CCN(CC)CCCN=Cc1c(O)n(-c2c(C)cccc2C)c(=O)c2ccccc12`, the “hERG current change (%, negative = inhibition) at 10uM” value was determined as -34.2%. To `Cc1cc(C)cc(N2CC(c3nc4ccccc4n3C)CC2=O)c1` (stereo not shown) belongs -10.8%; to `Cc1ccc(NC(=O)CN2c3cccc4cccc(c34)S2(=O)=O)cc1S(=O)(=O)N1CCOCC1`, 0.358%; to `Cc1onc(-c2ccccc2)c1C(=O)N(C)CCc1ccccn1`, 7.12%. To `COc1ccccc1-c1coc2c(CN3CCCC(C)C3)c(O)ccc2c1=O` (stereo not shown) belongs -2.44%; to `Cc1ccc(S(=O)(=O)N(C)C)cc1NC(=O)CSc1nc2ccccc2[nH]1`, -29.4%. To `COc1cc(OC)c(C2N(c3ccccn3)C(=O)C3CCCN32)cc1OC` (stereo not shown) belongs 13.8%; to `O=C(Nc1cc(F)ccc1F)c1cccc(-n2cnnn2)c1`, -18.3%.

As for `O=C(CN1CCCCC1)Nc1ccc(S(=O)(=O)N2CCCCCC2)cc1`, the “hERG current change (%, negative = inhibition) at 10uM” value was found to be -35.5%. Next, `S=c1[nH]cnc2scc(-c3ccc(Br)cc3)c12`: 0.154%; `O=C(c1ccc(F)cc1)N1CCCC(c2nc(-c3ccncc3)no2)C1` (stereo not shown): -65.6%; `COc1ccc(/C=C(/NC(=O)c2ccccc2)C(=O)N/N=C/c2ccncc2)cc1`: 9.78%. To `CCOC(=O)C1(Cc2cccc(F)c2)CCN(CC2CC2)CC1` belongs -33.4%; to `CC(C)C[C@H](NC(=O)[C@H](Cc1ccccc1)n1c(=O)[nH]c2ccccc2c1=O)C(=O)N1CCC[C@H]1C(=O)O`, 6.16%; to `O=C(CCCN1C(=O)/C(=C/c2cccs2)SC1=S)NNC(=O)c1ccccc1O`, 4.76%. Next, `O=C(CN1CCN(S(=O)(=O)c2ccc(F)cc2)CC1)Nc1ccccc1F`: -56.1%. As for `CCOc1cc2c(cc1OCC)-n1cccc1C(c1cc(C)c(OC)cc1C)NC2.Cl` (stereo not shown), the “hERG current change (%, negative = inhibition) at 10uM” value was -62.1%.

`O=C(NCc1ccccc1)c1cccc(COc2ccc(Cl)cc2)c1`: the “hERG current change (%, negative = inhibition) at 10uM” value is 5.77%.

As for `C=CCNC(=S)NNc1nc(Nc2ccccc2)nc(N2CCCCC2)n1`, the “hERG current change (%, negative = inhibition) at 10uM” value is listed as 10.3%. To `Cl.O=C(CN1CCN(C2CCCCC2)CC1)Nc1ccc(Br)cc1` belongs -70%; to `COc1ccc(C)cc1Nc1n[n+](-c2ccccc2)c(-c2cc(OC)c(OC)cc2Br)s1.[Cl-]`, -48.9%. On to `COc1ccc2nc(N(CCN(C)C)C(=O)c3ccc4c(c3)OCCO4)sc2c1.Cl`, for which the “hERG current change (%, negative = inhibition) at 10uM” value is -35.3%. To `O=C(O)CCC(=O)N1CCN(S(=O)(=O)c2ccc3ccccc3c2)CC1` belongs 25.6%; to `Cc1ccc(NC(=O)CCN2C(=O)C3CCCCC3C2=O)c(O)c1` (stereo not shown), 11.9%. As for `CC1CCN(CC(=O)Nc2ccc(S(=O)(=O)N3C(C)CCCC3C)cc2)CC1` (stereo not shown), the “hERG current change (%, negative = inhibition) at 10uM” value was 3.93%. To `O=C(CCCc1c[nH]c2ccccc12)Nc1ncccc1O` belongs 14.7%; to `CCCCC(=O)NC(c1ccc(OC)c(OC)c1)c1c(O)ccc2ccccc12` (stereo not shown), -13.7%; to `CCOc1ccc2nc(CN3CCN(Cc4ccsc4)C(CCO)C3)ccc2c1` (stereo not shown), -47%. Next, `CC(=O)c1ccc(OCCCN2CCCCC2)cc1.O=C(O)C(=O)O`: -22.2%. Turning to `COP(=O)(OC)c1nc(-c2ccc(C)cc2)oc1N1CCCCC1`, the “hERG current change (%, negative = inhibition) at 10uM” value is on record as -10.2%. `CC1CCN(CCCOc2ccc(Cl)cc2Br)CC1`: the “hERG current change (%, negative = inhibition) at 10uM” value is reported as -76.3%. To `CCOC(=O)c1c(CN2CCOCC2)n(C)c2cc(Br)c(O)c(CN(C)C)c12` belongs -27.4%. Next, `CN(C)S(=O)(=O)c1ccc(N2CCOCC2)c(C(=O)NCc2ccc3c(c2)OCO3)c1`: -14.7%. Consider `CCOc1ccccc1C(=O)N(CN1CCCC1=O)c1cccc(Cl)c1`, for which the “hERG current change (%, negative = inhibition) at 10uM” value is given as -3.65%.

With `COc1ccc(S(=O)(=O)N2CCN(c3ccc4nnc(-c5ccccc5)n4n3)CC2)cc1`, the “hERG current change (%, negative = inhibition) at 10uM” value is listed as -66.4%. To `COc1ccc(CNC(=O)CN2C(=O)CC(c3ccccc3)=Nc3ccccc32)cc1` belongs -8.66%; to `CCc1cccc(C)c1N(C(=O)Cn1c(=O)[nH]c2ccccc21)C(C)COC` (stereo not shown), -4.31%. To `CCOC(=O)C(NC(=O)Nc1cccc(C)n1)(OCC(F)(F)F)C(F)(F)F` (stereo not shown) belongs 5.06%. Next, `C/C(CC(=O)Nc1ccc2c(c1)OCCO2)=N\NC(=O)Cc1ccccc1`: -9.4%; `CCOc1ccccc1/C=C/c1onc(C)c1S(=O)(=O)N1CCC(C(=O)N(CC)CC)CC1`: -3.33%. Consider `CCc1ccc(Nc2n[n+](-c3ccccc3)c(-c3ccc(SC)cc3)s2)cc1.[Cl-]`, for which the “hERG current change (%, negative = inhibition) at 10uM” value is -2.72%. In the case of `CC(=O)Nc1sc2c(c1C#N)CCC(C)C2` (stereo not shown), the “hERG current change (%, negative = inhibition) at 10uM” value is on record as -3.48%. Consider `O=C(CN1C(=O)c2ccccc2C1=O)NCCOc1ccccc1`, for which the “hERG current change (%, negative = inhibition) at 10uM” value worked out at -2.09%. To `CCC(C)(C)n1nnnc1CN1CCC(n2c(C)nc3cc(C(F)(F)F)ccc32)CC1` belongs -5.5%; to `OCC1(CCOc2ccccc2)CCN(Cc2nc3ccc(F)cc3[nH]2)CC1`, -55%. To `COc1ccc(C2(C(=O)NCCCN3CCOCC3)CCOCC2)cc1.Cl` belongs 10.6%; to `COc1cc(C(=O)Nc2ccc(-c3nnc(-c4ccco4)o3)cc2)cc(OC)c1OC`, -3.23%; to `C/C(=N/NS(=O)(=O)c1cccc([N+](=O)[O-])c1)c1c[nH]c2ccccc12`, 13%. Next, `CCc1ccc(CN2CCCC(C(=O)c3sccc3C)C2)o1` (stereo not shown): 2.99%; `CCOc1ccccc1Nc1cc(C)nc2ccc(C)cc12`: -70.1%. For `Cc1cccc(NC(=O)C2CCCN(c3ncnc4c3nc3n4CCCCC3)C2)n1` (stereo not shown), the “hERG current change (%, negative = inhibition) at 10uM” value is recorded as -54.2%.

For `Cc1ccc2c(c1)c(/C=C/c1cc[n+](C)cc1)c(C)n2C.[I-]`, the “hERG current change (%, negative = inhibition) at 10uM” value is -10.9%. As for `COc1ccc(NC(=O)c2cc3ccccc3o2)cc1OC`, the “hERG current change (%, negative = inhibition) at 10uM” value was -3.22%. Next, `C=CCn1c(COc2ccccc2OC)nc2ccccc21`: -0.267%; `CCN(CC)C(=O)CSC1=Nc2ccccc2C2=NC(c3ccccc3)C(=O)N12` (stereo not shown): -46.4%. Next, `Cc1cc(S(=O)(=O)Nc2ccc3ccccc3c2)c(C)s1`: -0.508%; `O=C1SCCc2c1n(Cc1ccccc1)c1ccccc21`: 2.89%. Next, `COc1ccc(CC2(CO)CCN(Cc3cnn(-c4ccccc4OC)c3)CC2)cc1`: -64.8%.

Consider `COC(=O)c1sc(NC(=O)c2cnccn2)c(C(=O)OC)c1C`, for which the “hERG current change (%, negative = inhibition) at 10uM” value was 18.7%. Next, `COc1ccccc1NS(=O)(=O)c1cc(-c2cnc(C3CC3)o2)ccc1C`: 3.37%. To `COc1ccc(C2CC(c3ccccc3)Nc3nc(NS(C)(=O)=O)nn32)cc1` (stereo not shown) belongs 7.1%; to `COc1ccc(OC)c(CN2CCSCC2)c1`, 9.69%. To `Cc1c(C(=O)N2CCN(c3ccccc3)CC2)sc2ncnc(N3CCN(c4ccccn4)CC3)c12` belongs -35.1%; to `COc1ccccc1NC(=O)N(Cc1cc2cc(OC)c(OC)cc2[nH]c1=O)CC1CCCO1` (stereo not shown), -9.13%; to `CCOC(=O)C1(CCC(C)C)CC(CSc2nc3ccccc3[nH]2)OC1=O` (stereo not shown), -25.2%. In the case of `N#C/C(=N\Nc1ccc([N+](=O)[O-])cc1)C(=N)N1CCOCC1`, the “hERG current change (%, negative = inhibition) at 10uM” value is -54.2%. Next, `CC1(C(=O)CSc2nc3ccccc3[nH]2)CCC(=O)O1` (stereo not shown): -70.8%.
